Reference: PubChem BioAssay
Values joined by “and” are separate entries in the source; they are usually repeats but may differ in a detail not shown here. Identical values can stand only once. Active and inactive are the calls of the source.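 Rule for the calls, unless noted: active = inhibition at or above 50% relative to wild type and mutant plate controls; inactive = inhibition below 50%.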

Legend:
[1] = inhibitors of TNFa-induced NFkB p65 translocation, primary screen, imaging, HUVEC, MLSMR starter and 10KST1 sets (AID 438;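 active = inhibition above 20% together with a positive visual image hit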;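 note: compound added about 3h40 before a 20 min TNFalpha stimulation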;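 for inhibition: signal is the nuclear over cytoplasmic p65 intensity ratio per well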); details: HUVEC TNFa-induced p65 nuclear translocation; cell count: measured here: nuclei count (cytotoxicity indicator), at 2.08 µM; inhibition: at 2 µM, stronger effect = higher value, 0% TNFa-plus-vehicle, 100% no-TNFa wells
[2] = reduction of polyQ htt aggregates in cells – imaging, exon1htt(103Q)mCFP cells, high-content imaging, primary screen (AID 483;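 active = visual image review flags a hit and inhibition of aggregation exceeds 20%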;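 note: compound exposure lasted 3 days before fixation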;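 for nuclei count: percent of the per-plate median nuclei count of sample wells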); details: exon1htt(103Q)mCFP cell line, aggregate imaging, at 2 µM; inhibition of aggregation: stronger effect = higher value; nuclei count: measured here: cell count, toxicity
[3] = endothelial E-selectin expression blockers – imaging, HUVEC, immunofluorescence, MLSMR starter and 10KST1 sets, primary screen (AID 487;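 active = visually confirmed hit in the image check and inhibition above 20%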;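 for inhibition: signal is fraction of cell area covered by stained E-selectin grains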;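 for nuclei count: 100% = median nuclei count of all wells on the same plate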); details: HUVEC TNFalpha-induced E-selectin immunofluorescence imaging, at 2 µM; inhibition: stronger effect = higher value; nuclei count: measured here: cell number, toxicity
[4] = Primary imaging screen for DUSP6 inhibitors that restore phospho-Erk in transfected HeLa cells, chemical complementation (AID 609;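 active = compounds giving at least 50% inhibition in the cell-based MKP-3 phosphatase rescue imaging test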;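 for inhibition: phospho-Erk level distribution per well compared with pooled transfected vehicle control wells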); details: HeLa MKP-3 transfected, phospho-Erk imaging KS statistic, at 10 µM, cells stimulated with TPA for 15 min
[5] = target: Dual specificity protein phosphatase 6 (Homo sapiens) (UniProt Q16828); experiment: as above; details: HeLa MKP-3 transfected, phospho-Erk imaging KS statistic; at 10 µM; stronger effect = higher value; cells stimulated with TPA for 15 min
Chain of Dual specificity protein phosphatase 6 (Homo sapiens) (Q16828 whole entry, looked up): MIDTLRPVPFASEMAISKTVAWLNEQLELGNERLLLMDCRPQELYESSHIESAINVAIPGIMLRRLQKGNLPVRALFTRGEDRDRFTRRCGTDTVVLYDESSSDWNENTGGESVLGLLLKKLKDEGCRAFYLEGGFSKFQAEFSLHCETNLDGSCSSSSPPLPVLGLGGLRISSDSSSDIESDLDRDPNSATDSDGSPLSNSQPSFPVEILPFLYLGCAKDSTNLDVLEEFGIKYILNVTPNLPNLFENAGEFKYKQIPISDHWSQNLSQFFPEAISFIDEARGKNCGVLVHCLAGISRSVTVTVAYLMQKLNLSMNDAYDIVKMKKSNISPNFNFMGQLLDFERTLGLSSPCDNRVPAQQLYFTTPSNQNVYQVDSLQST

[6] = target: Voltage-gated potassium channel subunit beta-2 (Rattus norvegicus) (UniProt P62483); experiment: inhibitors of rat Kvbeta2 reductase activity – biochemical, NADPH fluorescence, primary screen (AID 622;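 active = fluorescence slope higher than the sample average by over 3 SD, cut at about -0.22 in these data, passing the limit was not always enough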;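 note: slope of raw intensity against log time taken from 70 to 1610 s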); details: recombinant KvBeta, 4-cyanobenzaldehyde reduction, at 10 µM, stronger effect = higher value
Chain of Voltage-gated potassium channel subunit beta-2 (Rattus norvegicus) (P62483 whole entry, looked up): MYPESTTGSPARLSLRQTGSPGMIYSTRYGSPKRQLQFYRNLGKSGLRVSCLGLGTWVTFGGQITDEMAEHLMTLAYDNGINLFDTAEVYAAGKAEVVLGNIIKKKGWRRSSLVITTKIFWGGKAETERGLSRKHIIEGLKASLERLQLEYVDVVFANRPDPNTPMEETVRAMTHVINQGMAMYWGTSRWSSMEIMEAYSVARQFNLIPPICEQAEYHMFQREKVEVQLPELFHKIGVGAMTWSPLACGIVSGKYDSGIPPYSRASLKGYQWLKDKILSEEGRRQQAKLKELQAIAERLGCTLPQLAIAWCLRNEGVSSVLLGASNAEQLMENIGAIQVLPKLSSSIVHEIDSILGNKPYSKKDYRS

[7] = target: Voltage-gated potassium channel subunit beta-2 (Rattus norvegicus) (UniProt P62483); experiment: enhancers of rat Kvbeta2 NADPH turnover – biochemical, NADPH fluorescence, primary screen (AID 623;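 active = NADPH fluorescence slope more negative than the mean of all samples by about 3 SD, 99.7% confidence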;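 note: fluorescence intensity change per second fitted from 20 to 320 s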); details: Recombinant KvBeta, NADPH fluorescence decrease slope, 10 min; at 10 µM; stronger effect = lower value
[8] = target: Alpha-2C adrenergic receptor (Homo sapiens) (UniProt P18825); experiment: compounds altering alpha2C-coupled GIRK flux – cell-based, HEK293 alpha2C/GIRK1/2, thallium flux, primary screen (AID 624;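 active = fluorescence slope after compound addition differing from the mean of all screened samples at 99.7% confidence, in either direction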;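 note: slope of fluorescence ratio to pre-addition baseline per second over 15 to 24 s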); details: thallium flux BTC fluorescence, at 10 µM, actives lie on both sides
Chain of Alpha-2C adrenergic receptor (Homo sapiens) (P18825 whole entry, looked up): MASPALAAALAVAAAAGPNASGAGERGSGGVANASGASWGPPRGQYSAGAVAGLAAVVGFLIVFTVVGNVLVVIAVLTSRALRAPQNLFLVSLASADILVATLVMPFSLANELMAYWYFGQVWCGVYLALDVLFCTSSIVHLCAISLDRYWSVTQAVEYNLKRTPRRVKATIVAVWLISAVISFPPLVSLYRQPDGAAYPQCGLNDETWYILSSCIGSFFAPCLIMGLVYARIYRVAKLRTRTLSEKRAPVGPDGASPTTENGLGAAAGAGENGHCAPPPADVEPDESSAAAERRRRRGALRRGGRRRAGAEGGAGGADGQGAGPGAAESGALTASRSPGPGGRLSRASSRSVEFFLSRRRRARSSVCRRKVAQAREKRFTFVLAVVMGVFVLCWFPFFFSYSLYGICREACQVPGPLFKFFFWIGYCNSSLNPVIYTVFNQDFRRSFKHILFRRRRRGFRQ

[9] = inhibitors of larval lipid processing in zebrafish, primary screen, whole organism, PED6 fluorescence, gall bladder and intestine (AID 686;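 active = a full or partial loss of lipid-probe fluorescence in the fish gall bladder, intestine or both, judged by eye; inactive = no fluorescence loss, or compound toxic to the fish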;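 note: larvae 5 to 7 days old with five fish per well; signal comes from phospholipase A2 cleavage of quenched PED6 carried via bile; overnight exposure to compound and PED6 before scoring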); details: Zebrafish larvae PED6 lipid processing, fluorescence scoring; screened at 20 µM (by protocol)
[10] = loss of swimming-algae plug formation – whole organism, Chlamydomonas reinhardtii, WT vs cilia-less mutant, absorbance, 96-well, primary screen (AID 463189); details: Chlamydomonas reinhardtii gravitaxis, OD600 absorbance, 2 days; at 10 µM; stronger effect = higher value;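 note: 0% = wild type cc124 cells in DMSO and 100% = ciliumless bld1 mutant cells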
[11] = blockers of RIG-like receptor reporter activation – cell-based, Sendai virus stimulus, luciferase, 10K MLSCN set, TLR/RLR signaling modifier project, primary screen (AID 602276;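 active = inhibition at or above 50% at 10 µM; inactive = inhibition below 50%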;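 note: firefly luciferase from ISG56 promoter only with Renilla not read in this screen; 0% = Sendai virus plus DMSO and 100% = medium plus DMSO without virus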); details: HEK293 RL24 IRF3 luciferase reporter, at 10 µM, stronger effect = higher value
[12] = TLR3 IRF3 reporter activation blockers – cell-based, poly I:C stimulus, luciferase, 10K MLSCN set, primary screen (AID 602277;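 active = inhibition of the reporter signal at or above 50%; inactive = inhibition below 50%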); details: HEK293-TLR3 RL24 IRF3 luciferase reporter, at 10 µM, stronger effect = higher value
[13] = measured here: cell density z-score
[14] = measured here: nuclear c-Myc green intensity z-score
[15] = measured here: nuclear pErk red intensity z-score, stronger effect = higher value

Compound | cell count [1] | inhibition [1] | inhibition of aggregation [2] | nuclei count [2] [%] | inhibition [3] | nuclei count [3] [%] | z-score [4, 13] | z-score [4, 14] | z-score [4, 15] | inhibition [5] | fluorescence slope [6] | NADPH fluorescence slope [7] | slope [8] | outcome [9] | inhibition [10] | inhibition [11] | inhibition [12]
CCN(CC)c1ncc(C)c(=O)[nH]1 | 410 | -19.3% (inactive) | -26.9% (inactive) | 121 | -44.9% (inactive) | 111 | 0.304 | -0.433 | -0.0626 | -2.69% (inactive) | -0.541 (inactive) | -8.2e-05 (inactive) | 0.00493 (inactive) | inactive | 31.2% (inactive) | 22.3% (inactive) | 22% (inactive)
c1ccc(Cc2nnc3n2CCCCC3)cc1 | 427 | -7.4% (inactive) | 0.9% (inactive) | 104 | -122% (inactive) | 114 | -1.13 | -0.00465 | -0.441 | -0.608% (inactive) | -0.55 (inactive) | -4.5e-05 (inactive) | 0.0052 (inactive) | inactive | 22.9% (inactive) | 13.8% (inactive) | 22.9% (inactive)
CCN(CCCc1ccccc1)CCCc1ccccc1 | 633 | -10.9% (inactive) | -6.3% (inactive) | 95.6 | -92.8% (inactive) | 132 | -0.00243 | 0.557 | -0.117 | 9.37% (inactive) | -0.514 (inactive) | -3.6e-06 (inactive) | 0.00419 (inactive) | inactive | 128% (active) | 16.6% (inactive) | 29.6% (inactive)
O=C(O)c1cccnc1Nc1cccc(C(F)(F)F)c1 | 579 | -0.7% (inactive) | 7.2% (inactive) | 55.6 | -109% (inactive) | 125 | -1.55 | -0.913 | 0.921 | 3.59% (inactive) | -0.507 (inactive) | -5.7e-05 (inactive) | 0.00519 (inactive) | inactive | 0.869% (inactive) and -7.21% (inactive) | 17.3% (inactive) | 24.1% (inactive)
C[C@]12CC[C@@H]3c4ccc(OC(=O)c5ccccc5)cc4CC[C@H]3[C@@H]1CC[C@@H]2O | 623 | 1.2% (inactive) | -35.3% (inactive) | 31.5 | -112% (inactive) | 133 | -1.91 | 0.276 | -1.27 | -6.41% (inactive) | -0.467 (inactive) | -8.1e-05 (inactive) | 0.00784 (inactive) | inactive | 5.46% (inactive) | 7.4% (inactive) | 33.1% (inactive)
Cc1ncc([N+](=O)[O-])n1CC(O)CCl (stereo not given) | 546 | -5% (inactive) | -12.8% (inactive) | 100 | -91.7% (inactive) | 114 | 0.947 | -1.73 | -1.47 | 3.45% (inactive) | -0.5 (inactive) | 2.8e-05 (inactive) | 0.00498 (inactive) | inactive | -0.632% (inactive) | -0.807% (inactive) | 16.6% (inactive)
CC(C)OC(=O)C(CC(=O)O)NCc1ccccc1 (stereo not given) | 518 | -2% (inactive) | 15% (inactive) | 65.3 | -117% (inactive) | 118 | 0.414 | 0.989 | 0.212 | 1.75% (inactive) | -0.296 (inactive) | 2.8e-05 (inactive) | 0.00502 (inactive) | inactive | -6.73% (inactive) | 14.9% (inactive) | 20.3% (inactive)
COC(=O)c1cc(Br)c(=O)n(Cc2cccnc2)c1 | 578 | 3% (inactive) | -10.7% (inactive) | 108 | -15.9% (inactive) | 109 | -0.222 | 1.1 | -1.83 | -3.5% (inactive) | -0.545 (inactive) | -2.2e-05 (inactive) | 0.00588 (inactive) | inactive | -26.1% (inactive) | 9.75% (inactive) | 17.7% (inactive)
Cc1nc2ccccn2c(=O)c1CCN1CCC(C(=O)c2ccc(F)cc2)CC1 | 712 | 2.4% (inactive) | -22.1% (inactive) | 103 | -63.6% (inactive) | 126 | 2.25 | 1.22 | -0.61 | 19% (inactive) | -0.464 (inactive) | 1.2e-06 (inactive) | 0.00457 (inactive) | inactive | 0.607% (inactive) and -12.6% (inactive) | 19.4% (inactive) | 35.8% (inactive)
CN1CCN(CC(=O)N2c3ccccc3C(=O)Nc3cccnc32)CC1 | 529 | 5.4% (inactive) | -20% (inactive) | 110 | -81.3% (inactive) | 123 | 2.59 | -0.126 | -1.97 | 25.7% (inactive) | -0.476 (inactive) | -3.8e-05 (inactive) | 0.00501 (inactive) | inactive | 1.89% (inactive) and 39.4% (inactive) | 18.8% (inactive) | 34.2% (inactive)
CCn1cc(C(=O)NCc2ccco2)c(=O)c2cc(F)c(N3CCN(C(=O)c4ccco4)CC3)cc21 | 380 | 16.3% (inactive) | 13.6% (inactive) | 99.3 | -117% (inactive) | 118 | 2.14 | -0.717 | 0.644 | 19.4% (inactive) | -0.279 (inactive) | 2.6e-05 (inactive) | 0.00489 (inactive) | inactive | -7.6% (inactive) | 14.3% (inactive) | 13.7% (inactive)
O=C(O)CCCCCCC1C(=O)NC(=O)N1CCC(O)C1CCCCC1 (stereo not given) | 579 | -9.7% (inactive) | -6.4% (inactive) | 97.8 | -76.1% (inactive) | 116 | -0.528 | -0.266 | 1.03 | -0.493% (inactive) | -0.507 (inactive) | -5.2e-05 (inactive) | 0.00541 (inactive) | inactive | 1.26% (inactive) | 15.9% (inactive) | 36.2% (inactive)
CC(=O)Oc1cc(C(C)C)c(OCCN(C)C)cc1C | 467 | -9.4% (inactive) | 22.4% (inactive) | 95.3 | -10.4% (inactive) | 108 | -0.0151 | 0.045 | -0.157 | 13.3% (inactive) | -0.475 (inactive) | -5.3e-05 (inactive) | 0.0046 (inactive) | inactive | 6.3% (inactive) and 24.6% (inactive) | 15% (inactive) | 49.2% (inactive)
COc1ccc(OC)c(C2=Nn3c(nnc3C3CCCCC3)SC2)c1 | 580 | -3.9% (inactive) | 18.9% (inactive) | 77.4 | -38.3% (inactive) | 118 | -0.0238 | 2.3 | -0.394 | 2.92% (inactive) | -0.431 (inactive) | -0.000148 (inactive) | 0.00512 (inactive) | inactive | 25.7% (inactive) | 5.58% (inactive) | 19.6% (inactive)
O=C(O)c1ccccc1S | 650 | -5% (inactive) | 6.8% (inactive) | 96.1 | -76.8% (inactive) | 126 | 1.28 | 1.34 | -0.494 | 21.2% (inactive) | -0.435 (inactive) | -8.2e-05 (inactive) | 0.00404 (inactive) | inactive | -11% (inactive) | 6.85% (inactive) | 19% (inactive)
CCOc1nc(-c2ccncc2)nc2ccccc12 | 416 | 5.6% (inactive) | -55% (inactive) | 13.3 | -66.1% (inactive) | 116 | -2.21 | -0.624 | 0.47 | 4.25% (inactive) | -0.322 (inactive) | 3e-05 (inactive) | 0.00435 (inactive) | inactive | 39.6% (inactive) | 13.1% (inactive) | 16.5% (inactive)
Cc1cn([C@H]2C[C@H](N=[N+]=[N-])[C@@H](CO)O2)c(=O)[nH]c1=O | 663 | -4% (inactive) | 1.9% (inactive) | 102 | -133% (inactive) | 128 | -0.406 | -0.912 | 2.26 | -6.41% (inactive) | -0.476 (inactive) | 3.5e-07 (inactive) | 0.00535 (inactive) | inactive | -6.84% (inactive) | 17.8% (inactive) | 37% (inactive)
CC(=O)OCC(=O)[C@@]1(O)CC[C@H]2[C@@H]3CCC4=CC(=O)C=C[C@]4(C)[C@@]3(Cl)[C@@H](Cl)C[C@@]21C | 574 | -7.2% (inactive) | -27.9% (inactive) | 64.3 | -50.9% (inactive) | 118 | 0.892 | 0.179 | 0.325 | 11.3% (inactive) | -0.484 (inactive) | -5.1e-05 (inactive) | 0.00396 (inactive) | inactive | 18.7% (inactive) | 5.49% (inactive) | 38.2% (inactive)
CC(=O)OCC(=O)[C@H]1CC[C@H]2[C@@H]3CCC4=CC(=O)CC[C@]4(C)[C@H]3CC[C@]12C | 599 | -7.8% (inactive) | -27.4% (inactive) | 83.1 | -142% (inactive) | 132 | -1.17 | 0.0337 | 1.04 | 11.3% (inactive) | -0.472 (inactive) | -1.7e-05 (inactive) | 0.00411 (inactive) | inactive | 6.25% (inactive) | -2.65% (inactive) | 25.6% (inactive)
CCOC(=O)CCC(=O)O[C@H]1[C@H](O[C@@H]2[C@@H](C)[C@H](O[C@H]3C[C@@](C)(OC)[C@@H](O)[C@H](C)O3)[C@@H](C)C(=O)O[C@H](CC)[C@@](C)(O)[C@H](O)[C@@H](C)C(=O)[C@H](C)C[C@@]2(C)O)O[C@H](C)C[C@@H]1N(C)C | 569 | -5.3% (inactive) | 0.8% (inactive) | 105 | -62.2% (inactive) | 115 | -0.734 | -0.933 | 0.00972 | -4.44% (inactive) | -0.495 (inactive) | -5.4e-05 (inactive) | 0.0056 (inactive) | inactive | 64.6% (active) | 20.3% (inactive) | 31.3% (inactive)
